Data reported in PubChem BioAssay (EPA / NIEHS).
Where “and” joins values, the source holds several entries; their conditions need not be identical. Equal entries are not always repeated. The source holds several records for some structures; these can differ, active in one and inactive in another. Calls of active or inactive are those of the source. The calls were made as follows: active = hit-call score of the fitted dose curve at least 0.9, where 1 is the maximum; inactive = score below 0.9.

Tests used:
[1] = read-out: Thrombomodulin, THBD (gene 7056); test: BSK_CASM3C_Thrombomodulin: BioMAP Diversity Plus: CASM3C Assay for Thrombomodulin Biomarker Activity (AID 2283051); settings: primary human coronary artery smooth muscle cells; actives raise or lower the signal;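 also: thrombomodulin protein level measured by ELISA 24 h after dosing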
[2] = read-out: Tissue Factor, F3 (gene 2152); test: BSK_CASM3C_TissueFactor: BioMAP Diversity Plus: CASM3C Assay for Tissue Factor Biomarker Activity (AID 2283052); settings: primary human coronary artery smooth muscle cells; actives raise or lower the signal;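 also: cell surface tissue factor protein level read by ELISA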
[3] = read-out: Interferon-gamma inducible Protein 10 (IP10), CXCL10 (gene 3627); test: BSK_hDFCGF_IP10: BioMAP Diversity Plus: hDFCGF Assay for Interferon-gamma inducible Protein 10 (IP10) Biomarker Activity (AID 2283053); settings: primary human foreskin fibroblasts; actives raise or lower the signal
Procedure, shortened: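 Cells: human dermal foreskin fibroblasts. Exposure: 24 h post-dosing. Detection: IP-10 ELISA, with values expressed against DMSO controls and fitted in both directions.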

[4] = read-out: Urokinase-type plasminogen activator receptor (uPAR), PLAUR (gene 5329); test: BSK_CASM3C_uPAR: BioMAP Diversity Plus: CASM3C Assay for Urokinase-type plasminogen activator receptor (uPAR) Biomarker Activity (AID 2283054); settings: primary human coronary artery smooth muscle cells; actives raise or lower the signal;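 also: cell-surface uPAR protein level quantified by ELISA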
[5] = read-out: Vascular cell adhesion molecule 1 (VCAM1), VCAM1 (gene 7412); test: BSK_CASM3C_VCAM1: BioMAP Diversity Plus: CASM3C Assay for Vascular cell adhesion molecule 1 (VCAM1) Biomarker Activity (AID 2283055); settings: primary human coronary artery smooth muscle cells; actives raise or lower the signal;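 also: VCAM-1 protein level quantified by ELISA on the cells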
[6] = read-out: Epidermal growth factor receptor (EGFR), EGFR (gene 1956); test: BSK_hDFCGF_EGFR: BioMAP Diversity Plus: hDFCGF Assay for Epidermal growth factor receptor (EGFR) Biomarker Activity (AID 2283057); settings: primary human foreskin fibroblasts; actives raise or lower the signal
Procedure, shortened: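 Dosing human primary skin fibroblasts, then measuring surface EGFR by ELISA at 24 h, gives the endpoint; gains and losses relative to DMSO were fitted in both directions.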

[7] = BSK_hDFCGF_Proliferation: Cell Proliferation Assessment in the BioMAP Diversity Plus: hDFCGF Assay (AID 2283059); settings: primary human foreskin fibroblasts;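 also: curves fitted for both rise and fall of signal versus DMSO baseline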
Procedure, shortened: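 Primary human foreskin fibroblasts, sub-confluent; […]; 10% TCA fix, 0.1% SRB stain, A560 total protein. Gain/loss fitted bidirectionally vs DMSO control.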

[8] = read-out: Macrophage colony-stimulating factor (MCSF), CSF1 (gene 1435); test: BSK_hDFCGF_MCSF: BioMAP Diversity Plus: hDFCGF Assay for Macrophage colony-stimulating factor (MCSF) Biomarker Activity (AID 2283060); settings: primary human foreskin fibroblasts; actives raise or lower the signal
Procedure, shortened: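 fibroblasts (human foreskin, primary), 24 h post-dose; M-CSF by ELISA; bidirectional fit, DMSO = baseline.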

[9] = BSK_hDFCGF_SRB: Viability Assessment in the BioMAP Diversity Plus: hDFCGF Assay (AID 2283061); settings: primary human foreskin fibroblasts;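 also: cells exposed to compound for 24 h before the read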
Procedure, shortened: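 SRB-based viability read on primary human skin fibroblasts at 24 h: TCA fixation, 0.1% dye, 560 nm. Gain or loss of signal is fitted against the DMSO negative control.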

[10] = read-out: TIMP metallopeptidase inhibitor 1 (TIMP1), TIMP1 (gene 7076); test: BSK_hDFCGF_TIMP1: BioMAP Diversity Plus: hDFCGF Assay for TIMP metallopeptidase inhibitor 1 (TIMP1) Biomarker Activity (AID 2283062); settings: primary human foreskin fibroblasts; actives raise or lower the signal
Procedure, shortened: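 Bidirectional curve fitting against DMSO baseline yielded this endpoint, based on ELISA detection of TIMP-1 in primary human foreskin fibroblasts exposed to compound for 24 h.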

[11] = read-out: Monokine induced gamma interferon (MIG), CXCL9 (gene 4283); test: BSK_hDFCGF_MIG: BioMAP Diversity Plus: hDFCGF Assay for Monokine induced gamma interferon (MIG) Biomarker Activity (AID 2283063); settings: primary human foreskin fibroblasts; actives raise or lower the signal
Procedure, shortened: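 Endpoint derived by bidirectional fitting relative to DMSO; MIG quantified via ELISA in primary human foreskin fibroblasts harvested 24 h after dosing.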

[12] = read-out: Matrix Metallopeptidase 1 (MMP1), MMP1 (gene 4312); test: BSK_hDFCGF_MMP1: BioMAP Diversity Plus: hDFCGF Assay for Matrix Metallopeptidase 1 (MMP1) Biomarker Activity (AID 2283064); settings: primary human foreskin fibroblasts; actives raise or lower the signal
Procedure, shortened: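 ELISA read-out of MMP1 from human foreskin fibroblasts (primary skin cells), 24 h post-dose. Gain or loss of signal was fitted bidirectionally versus DMSO negative control; cytotoxicity was checked by SRB in parallel cultures.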

[13] = read-out: Vascular cell adhesion molecule 1 (VCAM1), VCAM1 (gene 7412); test: BSK_hDFCGF_VCAM1: BioMAP Diversity Plus: hDFCGF Assay for Vascular cell adhesion molecule 1 (VCAM1) Biomarker Activity (AID 2283065); settings: primary human foreskin fibroblasts; actives raise or lower the signal;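 as to AC50: VCAM-1 protein level quantified by ELISA after 24 h chemical exposure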
Procedure, shortened: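 Measured after 24 h chemical treatment of primary human skin fibroblasts, VCAM-1 was detected by ELISA and concentration-response analysed in both directions versus DMSO vehicle.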

[14] = read-out: Plasminogen activator inhibitor-1 (PAI1), SERPINE1 (gene 5054); test: BSK_hDFCGF_PAI1: BioMAP Diversity Plus: hDFCGF Assay for Plasminogen activator inhibitor-1 (PAI1) Biomarker Activity (AID 2283066); settings: primary human foreskin fibroblasts; actives raise or lower the signal
Procedure, shortened: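 Fibroblasts from human foreskin were treated with test chemical. After 24 h, PAI-1 was measured by ELISA. Activity was fitted in both directions relative to DMSO.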

[15] = read-out: Intercellular Adhesion Molecule 1 (ICAM1), ICAM1 (gene 3383); test: BSK_KF3CT_ICAM1: BioMAP Diversity Plus: KF3CT Assay for Intercellular Adhesion Molecule 1 (ICAM1) Biomarker Activity (AID 2283067); settings: primary human keratinocytes with fibroblasts; actives raise or lower the signal
Procedure, shortened: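 Bidirectional curve fitting against a DMSO baseline was applied to ICAM-1 ELISA signal from primary human skin co-cultures harvested 24 h after treatment, with SRB staining of parallel wells for overt cytotoxicity.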

[16] = read-out: Interferon-gamma inducible Protein 10 (IP10), CXCL10 (gene 3627); test: BSK_KF3CT_IP10: BioMAP Diversity Plus: KF3CT Assay for Interferon-gamma inducible Protein 10 (IP10) Biomarker Activity (AID 2283068); settings: primary human keratinocytes with fibroblasts; actives raise or lower the signal
Procedure, shortened: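 In a primary skin co-culture of keratinocytes and fibroblasts, IP-10 is quantified by ELISA at 24 h after dosing. SRB staining of parallel wells monitors overt toxicity. Curves are fitted both directions against DMSO.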

[17] = BSK_KF3CT_SRB: Viability Assessment in the BioMAP Diversity Plus: KF3CT Assay (AID 2283069); settings: primary human keratinocytes with fibroblasts;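 also: total protein by sulforhodamine B staining as a cytotoxicity measure; fitted for both signal gain and loss against DMSO baseline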
Procedure, shortened: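 SRB read-out at 560 nm (0.1% stain, TCA-fixed cells) gauges overt cytotoxicity in a human skin keratinocyte–fibroblast co-culture 24 h post-dosing. Signal change was fitted bidirectionally relative to DMSO control.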

[18] = read-out: Interleukin-1 alpha (IL1a), IL1A (gene 3552); test: BSK_KF3CT_IL1a: BioMAP Diversity Plus: KF3CT Assay for Interleukin-1 alpha (IL1a) Biomarker Activity (AID 2283070); settings: primary human keratinocytes with fibroblasts; actives raise or lower the signal
Procedure, shortened: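 Primary skin co-culture (keratinocytes, foreskin fibroblasts), 24 h exposure; ELISA for IL-1a; bidirectional curve fit vs DMSO.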

[19] = read-out: Collagen III, COL3A1 (gene 1281); test: BSK_hDFCGF_CollagenIII: BioMAP Diversity Plus: hDFCGF Assay for Collagen III Biomarker Activity (AID 2283056); settings: primary human foreskin fibroblasts; actives raise or lower the signal
Procedure, shortened: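 Response relative to DMSO, fitted in both directions, reflects ELISA-measured collagen III in human primary skin fibroblasts 24 h after compound addition.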

[20] = read-out: Interleukin-8 (IL8), CXCL8 (gene 3576); test: BSK_hDFCGF_IL8: BioMAP Diversity Plus: hDFCGF Assay for Interleukin-8 (IL8) Biomarker Activity (AID 2283058); settings: primary human foreskin fibroblasts; actives raise or lower the signal
Procedure, shortened: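 Fibroblast monolayers (human foreskin, hDFCGF) received test chemical for 24 h before ELISA detection of IL-8; either increases or decreases relative to DMSO count as activity.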

Measured: AC50

CCN(CCO)S(=O)(=O)C(F)(F)C(F)(F)C(F)(F)C(F)(F)C(F)(F)C(F)(F)C(F)(F)C(F)(F)F
inactive: [2] | [6] | [10] | [12] | [15] | [17]
active: [1] 13.4 µM and 10.3 µM | [3] 35.9 µM and 30 µM | [4] 11.1 µM and 30 µM | [5] 7.11 µM and 8.86 µM | [7] 7.13 µM and 8.13 µM | [8] 23.2 µM and 23.3 µM | [9] 21.9 µM and 2.95 µM | [11] 22.1 µM and 19.1 µM | [12] 50.1 µM | [13] 30 µM and 12.8 µM | [14] 37.2 µM and 25.4 µM | [16] 33.7 µM and 30 µM | [18] 20.8 µM and 30 µM

OCCCC(F)(F)C(F)(F)C(F)(F)C(F)(F)C(F)(F)C(F)(F)C(F)(F)C(F)(F)F
active: [1] 7.67 µM | [2] 25.4 µM | [3] 9.54 µM and 7.81 µM | [4] 46.1 µM and 51.2 µM | [5] 37.4 µM and 30 µM | [6] 3.16 µM and 3.2 µM | [7] 3.28 µM and 4.77 µM | [8] 8.04 µM and 6.66 µM | [9] 9.4 µM and 6.19 µM | [10] 9.8 µM and 11.3 µM | [11] 12.5 µM and 12 µM | [12] 19 µM and 13.3 µM | [13] 9.41 µM and 6.1 µM | [14] 6.66 µM and 5.89 µM | [15] 12.8 µM and 11.7 µM | [16] 12.8 µM and 9.49 µM | [17] 8.92 µM and 10.7 µM | [18] 11 µM and 8.25 µM
inactive: [1] | [2]

O=C(O)C(F)(F)OC(F)(F)C(F)(F)OC(F)(F)C(F)(F)OC(F)(F)F
inactive: all assays above

C=CC(=O)OCC(F)(F)C(F)(F)C(F)(F)C(F)(F)C(F)(F)C(F)(F)C(F)(F)C(F)F
active: [5] 11 µM | [7] 18.4 µM and 11.6 µM | [8] 28.8 µM and 30 µM | [11] 26.9 µM and 30 µM | [13] 17 µM and 17.5 µM
inactive: [1] | [2] | [4] | [5] | [6] | [20] | [9] | [10] | [12] | [14] | [15] | [16] | [17] | [18]

O=C(O)C(F)(F)C(F)(F)C(F)(F)OC(F)(C(F)(F)F)C(F)(F)F
not listed: [20]
inactive: all other assays above
